Bioassay records (PubChem BioAssay)
In the library only some 1.6% were active in any assay of this set; here they are far more common.
PERK inh – blocks human PERK kinase | CHO PERK-DD fusion, SEAP luminescence translation reporter | inhibition, % at 5.6 µM | Q9NZJ5 | hit rate 0.17% among 220,000;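 active means inhibition above the mean inhibition of all tested compounds plus 3 SD, set separately per screening campaign, cut at about 2.9% in these data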;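 further: PERK kinase domain activated by AP20187 dimerizer at 100 nM; 0% = DMSO with dimerizer and 100% = rapamycin at 8.4 µM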
eIF4H inh – inhibitors of RNA binding by human eIF4H | Q15056 | eIF4H fluorescence polarization binding assay | inhibition, % at 35 µM | hit rate 0.94% among 290,000 | AID 2012;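 further: calls also rest on retests at 20 µM and on dose response follow-up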
PABP polyA inh – blocks human PABP binding to poly(A) RNA | P11940 | fluorescence polarization | inhibition, % at 35 µM | hit rate 1% among 290,000;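 further: calls also rest on retests at 20 µM and on dose response follow-up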
eIF4E-4G inh – inhibitors of eIF4E and eIF4G interaction in translation initiation | P63073+Q04637 | TR-FRET eIF4E-eIF4GI(517-606) binding, 2 h | inhibition, % at 21.7 µM | hit rate 0.37% among 220,000;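 active means inhibition above about 30%, limit read from the data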;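 further: 0% = full FRET control wells and 100% = background wells lacking eIF4GI fragment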
MLLE-PAM2 inh – inhibitors of microRNA-mediated deadenylation, human PABP1 MLLE binding. GST-MLLE / FITC-PAM2 fluorescence polarization. inhibition, % at 20 µM. hit rate 0.36% among 360,000. AID 588489; in the data active means inhibition above about 35%, passing the limit was not always enough;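 further: plate controls were DMSO wells with GST-MLLE for no effect and wells lacking GST-MLLE protein for full effect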
* marks the source's active call; other numbers are inactive results; ? = inconclusive; nt = not tested or not shown; + = active, no number; [ ] = another dose, or the depositor's remark. Unless noted, how the calls were made is not given here.

SMILES | PERK inh | eIF4H inh | PABP polyA inh | eIF4E-4G inh | MLLE-PAM2 inh
COc1ccc(OCCSCc2nnc(NC(=O)Nc3ccc(Cl)cc3)s2)cc1 | 0 | -3 | 1 | 5 | -21
CCOC(=O)C1(Cc2cccc(OC)c2)CCCN(Cc2cc(C(C)C)n[nH]2)C1 (stereo unspecified) | 0 | 1 | 0 | 1 | 0
CCOC(=O)Cc1csc(NC(=O)/C=C/c2cccc(Br)c2)n1 | 0 | + | 61* | 3 | -20
Oc1cccc(NC(=S)N=Nc2c(O)[nH]c3ccccc23)c1 | -1 | 3 | 9 | 0 | 38*
C=CCC1(CC=C)CCCN1Cc1nc(COc2ccccc2)no1 | -1 | 59* | 6 | -5 | -31
Cc1ccc(CNC(=O)/C=C/c2c(Cl)cccc2Cl)cc1 | 1 | -4 | -7 | 5 | 1
CCOC(=O)Cc1csc(NC(=S)NC(=O)c2ccccc2Br)n1 | 1 | 5 | -1 | 11 | 39*
CC(CCc1ccccc1)NC(=O)CNC(=S)N(Cc1cccs1)C1CCCC1 (stereo unspecified) | 0 | -8 | 1 | -10 | -135
COC(=O)c1ccc(NS(=O)(=O)c2ccc3[nH]c(=O)oc3c2)cc1 | nt | 66* | 21 | nt | -25
CNC(=O)COC(=O)/C=C/c1ccc(F)cc1 | 0 | 2 | -2 | 1 | 0
CCOC(=O)c1c(N)sc(N)c1C(=O)OCC | 1 | 0 | 34 | 3 | 18
CC(C)(Oc1ccc(Cl)cc1)C(=O)NCc1ccc(S(N)(=O)=O)cc1 | 0 | 66* | -8 | 10 | -1
COc1ccc(NC(=S)N=Nc2c(O)[nH]c3ccccc23)cc1 | -2 | 14 | 3 | -9 | 41*
NS(=O)(=O)c1cccc(NC(=O)CSc2ccccn2)c1 | 0 | -3 | 76* | 5 | -1
COc1ccc(S(=O)(=O)N(C)C(C)CCc2ccco2)cc1 (stereo unspecified) | nt | 9 | -2 | nt | 2
CCOC(=O)c1c(N)sc(=S)c2c1CCC2 | 2 | 33* | 72* | 8 | 41*
Cc1cc(=O)[nH]c(SCn2nnc3ccccc3c2=O)n1 | -2 | -11 | -5 | -3 | 43*
Cc1ccc(S(=O)(=O)CCSc2cccc(C(=O)Nc3ccccc3C(=O)O)c2)cc1 | 0 | 1 | -1 | -3 | 36*
Cc1[nH]c2ccccc2c1/C=C/C(=O)c1ccncc1 | -1 | 72* | 52* | -2 | -75
O=C(COC(=O)c1ccccc1)NCc1ccco1 | -2 | 76* | 20* | 4 | -6
S=c1[nH]nc(-c2ccccc2)n1/N=C/c1ccc(Cl)cc1 | nt | 4 | -3 | nt | -81
COc1ccc(S(=O)(=O)Cc2ccc(C(=O)O)o2)cc1 | nt | -15 | 8 | nt | 5
COc1ccc(C(=O)Nc2nnc(CC(=O)N/N=C/c3ccc(O)cc3O)s2)cc1 | nt | 76* | 8 | nt | -44
C/C=C(\C)C(=O)NCCN1C2=NC[C@H](C(C)C)N2C[C@@H]1Cc1ccc(OC)cc1 | 1 | 48 | 52* | -1 | 11
Cc1nccn1CCCN1C(=O)CNC1=S | 1 | 3 | 2 | 24 | -15
SMILES | PERK inh | eIF4H inh | PABP polyA inh | eIF4E-4G inh | MLLE-PAM2 inh
CCn1c(NN)nc2sc3c(c2c1=O)CCC3 | 1 | 52* | 30* | 9 | -52
O=C(O)O | 0 | 0.6* | 118 | -3 | nt
CN(C)S(=O)(=O)c1cccc(NC(=O)COC(=O)C2CCN(C(=O)c3ccc(F)cc3)CC2)c1 | nt | nt | nt | nt | 6
O=C1C2=C(SCCS2)C(=O)N1CCCO | 0 | 101* | 111* | 1 | 58*
COc1ccc(OC)c(Cc2nnc(CCC(=O)NC3CCCCCCC3)o2)c1 | 0 | -1 | -11 | 0 | -3
COC(=O)c1cc2n3ccccc3c(C)c(-c3ccccc3)c-2c1C(=O)OC | -1 | 130* | 124* | 6 | 47*
O=C(COc1cc(Cl)ccc1Cl)Nc1ccc2c(c1)CCC2 | 0 | 64* | 6.4* | -4 | -12
Cc1nnc(SCC(=O)NNC(=O)c2ccccc2)n1Cc1ccccc1 | nt | nt | nt | nt | -6
COc1ccc(-c2noc(CN(Cc3nccn3C)C(C)C)n2)cc1 | -1 | 0 | 0 | -6 | -4
COc1ccc2c(C)cc(SCC(=O)NC3CCCCC3)nc2c1 | nt | nt | nt | nt | -7
CC1CCCCN1C(=O)Cn1c(=O)n(-c2ccc(F)cc2)c(=O)c2sccc21 (stereo unspecified) | 0 | -5 | 5 | 75* | 3
Oc1ccc(NC(=S)N=Nc2c(O)[nH]c3ccccc23)cc1 | 1 | 8 | 24 | -3 | 52*
Cc1cc(C)n(CC(=O)c2ccccc2)c(=O)c1C#N | 0 | 0 | 4 | -4 | 4
COc1ccc(/C=C(\NC(=O)c2ccccc2)C(=O)N/N=C/c2ccncc2)cc1 | 0 | -1 | 0 | 7 | 10
COc1ccc(Oc2ccc(C(F)(F)F)cc2NC(=O)c2ccc(C)cc2)cc1 | -1 | -3 | -4 | 4 | -5
Cc1cccc(-n2nc3c(c2NC(=O)C(C)C)CSC3)c1 | nt | -9 | -4 | nt | 20
COc1ccccc1C(=O)C(=O)c1ccccc1OC | nt | nt | nt | nt | 7
N=C1C(c2nc(-c3cccc([N+](=O)[O-])c3)cs2)=C(O)CN1NC(=O)c1ccco1 | 2 | -7 | 8 | 5 | -6
C=CCOC(=O)C(C#N)c1nc2ccccc2nc1N1CCN(Cc2ccc3c(c2)OCO3)CC1 (stereo unspecified) | 0 | 69* | 100* | -3 | -10
O=C(NC(Cc1ccccc1)C(=O)O)/C(=C/c1ccc(Cl)cc1)NC(=O)c1ccccc1 (stereo unspecified) | 0 | + | 77 | 1 | 2
C=CC(=O)NCC1OCCc2ccccc21 (stereo unspecified) | 1 | 0 | -1 | 3 | 5
NC(=O)SCC(=O)Nc1ccc(Cl)c(Cl)c1 | 0 | 6 | 0 | nt | 41*
c1ccc2[nH]c(CSc3nc4ccccc4o3)nc2c1 | 0 | -15 | -1 | -5 | 35*
Oc1cccc(/C=N/Nc2cc(N3CCCC3)nc(N3CCCC3)n2)c1 | 0 | 29* | 68 | -1 | 14
CNC(=O)CSc1nnc(-c2cnccn2)n1C | 2 | 9 | -1 | 3 | 9
SMILES | PERK inh | eIF4H inh | PABP polyA inh | eIF4E-4G inh | MLLE-PAM2 inh
CC(C)c1ccc(NC(=O)C2C3C=CC(CC3)C2C(=O)O)cc1 (stereo unspecified) | nt | nt | nt | nt | -23
CN1C[C@H](C(=O)N[C@]2(C)O[C@@]3(O)[C@@H]4CCCN4C(=O)[C@H](Cc4ccccc4)N3C2=O)CC2c3cccc4[nH]cc(c34)C[C@H]21 (stereo partly specified) | nt | nt | nt | nt | -4
O=C(CSc1ncn(-c2ccccc2)n1)N1CCc2ccccc21 | 0 | -6 | 4 | 31*[fluorescence artefact?] | 20
CCC(C)n1c(-c2ccco2)nc2nc3ccccc3nc21 (stereo unspecified) | 0 | ? | 101* | -7 | nt
CS(=O)(=O)N(CC(=O)NC1CC1)C1CCCCC1 | 1 | + | 75 | 7 | 6
Cc1ccc(-c2ccc(/C=N/N=C3/NC(=O)C(CC(=O)O)S3)o2)c([N+](=O)[O-])c1 (stereo unspecified) | 0 | 37 | 6 | 10 | -83
